LDHA inh: inhibitors of human lactate dehydrogenase A | P00338 | purified LDHA, NADH/diaphorase-resazurin fluorescence; stronger effect = lower value | activity change, % (values are at about 110 or 230 µM) | 0.15% of 480,000 active | AID 1347041; in the data active = activity change below about -30%; inconclusive = mostly about -25% to -30%;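 note: plate controls were DMSO wells for no effect and wells without enzyme for full effect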
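Human LDH5 (2 nM) was incubated with 0.06 mM NADH and 0.2 mM pyruvate for 5 min at room temperature in Tris pH 7.4. Remaining NADH was coupled through diaphorase/resazurin, and resorufin fluorescence was read at 0 and 20 min.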
ALOX12 inh: blocks human arachidonate 12S-lipoxygenase | P18054 | purified 12hLO, xylenol orange hydroperoxide absorbance | Potency, µM (series often up to 108 µM), inactives show at the highest dose activity change, negative = inhibition, hits mostly inhibitors | 1.1% of 580,000 active | AID 1671190; active = well fitted inhibition curve with a large enough effect; inconclusive = small, poorly fitted or top-dose-only effect, or another doubt; inactive = no such curve, though single readings can be large or run the other way; note: potency is the fitted concentration of half-maximal effect; % is set by controls: 0 for no effect and ±100 for the full control effect
Target sequence (P18054 whole entry, looked up): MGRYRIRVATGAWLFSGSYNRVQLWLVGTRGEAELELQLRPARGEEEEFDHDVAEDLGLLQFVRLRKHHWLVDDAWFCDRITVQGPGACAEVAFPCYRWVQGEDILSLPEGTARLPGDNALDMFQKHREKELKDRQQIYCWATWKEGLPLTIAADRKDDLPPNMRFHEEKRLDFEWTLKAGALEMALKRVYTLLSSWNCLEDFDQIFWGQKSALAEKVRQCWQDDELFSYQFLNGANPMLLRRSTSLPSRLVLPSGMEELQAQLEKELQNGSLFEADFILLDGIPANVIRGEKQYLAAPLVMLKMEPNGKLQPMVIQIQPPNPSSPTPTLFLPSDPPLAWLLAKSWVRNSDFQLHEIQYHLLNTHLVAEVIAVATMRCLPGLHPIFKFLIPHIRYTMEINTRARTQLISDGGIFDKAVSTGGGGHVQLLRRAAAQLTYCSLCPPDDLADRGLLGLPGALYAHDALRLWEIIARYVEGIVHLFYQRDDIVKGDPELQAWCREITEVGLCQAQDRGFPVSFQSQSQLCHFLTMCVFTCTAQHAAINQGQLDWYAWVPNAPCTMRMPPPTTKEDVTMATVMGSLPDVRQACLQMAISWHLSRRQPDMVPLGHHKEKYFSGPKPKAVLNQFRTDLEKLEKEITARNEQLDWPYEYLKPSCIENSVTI
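Purified human 12hLO at 150 nM in 25 mM Hepes, 0.01% Triton X-100, pH 7.0, preincubated 15 min at room temperature with compound. Reaction started with 40 uM arachidonic acid, 30 min at room temperature. Hydroperoxide measured by Fe-xylenol orange, 573/405 nm absorbance ratio.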
ClpP mod: qHTS Assay for Activators of ClpP; ATP-dependent Clp protease proteolytic subunit (Bacillus subtilis (strain 168)), P80244; purified B. subtilis ClpP, FRET peptide cleavage, 20 min; Potency, µM (highest dose often 57.5 µM), without a hit: at the highest dose activity change, negative = active; 1.9% of 340,000 active; active = well fitted falling curve with a large enough effect; inconclusive = small, poorly fitted or top-dose-only effect; inactive = no such curve, though single readings can be large or run the other way; note: potency is the fitted concentration of half-maximal effect; the source files actives as falling curves though it sought activators and does not explain the sign; nearly all actives have a fitted effect of over 65% in size
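FRET quenching reversal measured ClpP activation: 10 microg/mL B. subtilis ClpP at pH 8 with the FRET-FV decapeptide, read at 430 nm after 320 nm excitation. The 20-min minus 0-min signal was scaled between DMSO/no-enzyme wells and ADEP (5.8 microM final).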
Chronic BCR inh: inhibitors of chronic active B-cell receptor signaling; ABC-DLBCL IkBa-CBG/CBR reporter, luminescence ratio, 4 h; Potency, µM (series often up to 46.1 µM), inactives show top-dose activity change, negative = inhibition, most hits filed as inhibitors; 0.05% of 340,000 active; AID 493014; active = well fitted inhibition curve with a large enough effect in the signal ratio, with a control signal flat, not every such curve was filed as active; inconclusive = small, poorly fitted or top-dose-only effect, or effect the other way, or a change in a side signal; the % refers to the signal ratio;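 note: potency is the fitted concentration of half-maximal effect; plate controls were basal doxycycline-induced cells for no effect and cells given 10 µM MG132 for full effect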
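Cell line TMD8 (human ABC DLBCL), stably expressing tet-inducible CBG68-IkBa fusion and CBR; IMDM/0.5% FBS; cpd up to 46 uM; dox induction, 4 h, 37C/5% CO2; dual luminescence; green/red ratio; MG132 control.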
KCNH2 WT inh: KCNH2 (human, wildtype) channel inhibition; activity change, % at 1.84 µM; U2OS, BacMam KCNH2, thallium flux FluxOr; stronger effect = lower value; AID 720551; 0.37% of 340,000 active;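 active = maximum activity change below -70%; inconclusive = maximum activity change between -70% and -50%; inactive = maximum activity change above -50%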; note: % is set by controls: 0 for no effect and ±100 for the full control effect
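U2OS cells transduced with wild-type KCNH2 virus are loaded with FluxOr dye for 45 min, and thallium flux is measured in kinetic reads before and after stimulation buffer. Rate constants are normalized to DMSO controls.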
KCNH2 3.1 block: KCNH2 3.1 (human) potassium channel inhibition; U2OS KCNH2 3.1, thallium flux FluxOr; stronger effect = lower value; activity change, % (tested at about 1.8 µM); 0.95% of 340,000 active;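 active = maximum activity change below -70%; inconclusive = maximum activity change from -70% to -50%; inactive = maximum activity change above -50%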;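 note: thallium influx rate constant from kinetic fluorescence after stimulation buffer; % is set by controls: 0 for no effect and ±100 for the full control effect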
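U2OS cells transduced with KCNH2 3.1 mutant virus (1.77 x 10^8 /mL, 4 h), plated overnight at 37 C, loaded 45 min with FluxOr dye plus Red40 quencher. Thallium flux rate constant from kinetic reads after stimulation buffer, normalised to controls.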
* hit, by the source's call; ? = inconclusive; / = no result shown. The list is not random: actives were taken first. Their share in the collection is about 3%.

SMILES	LDHA inh	ALOX12 inh	ClpP mod	Chronic BCR inh	KCNH2 WT inh	KCNH2 3.1 block
COc1ccccc1C1CC(=O)Oc2cc(C)c(Cl)cc21 (centres undefined)	3	40µM*	-1%	6%	-4	7
CCc1ccc(N2C(=O)CS(=O)(=O)C23C(=O)N(Cc2ccccc2C)c2ccccc23)cc1 (centres undefined)	-2	-7%	/	/	/	/
O=C(NCCc1ccccc1)C12CC3CC(CC(Cl)(C3)C1)C2	-1	-13%	/	/	/	/
O=C(O)CSc1ccc(F)c(F)c1	3	-50%	/	/	/	/
CCC1CCCN1Cn1cnc2c([nH]c3ccc(Cl)cc32)c1=O (centres undefined)	-7	-3%	-30%	?	24	-38
C=CCCCCCCCCc1nc(SCC(=O)O)n[nH]1	-11	0%	/	?	3	-8
Cc1nc(N)c(C#N)c(-c2cccnc2)c1-c1ccccc1	-1	0%	-22%	-2%	2	-6
C=CCN1C(=O)S/C(=C/c2cn(CC(=O)O)c3ccccc23)C1=O	-3	32µM*	/	/	/	/
Cc1ccccc1NC(=O)c1sc2nc3c(cc2c1N)CN(C(C)C)CC3	3	?	/	/	/	/
CC(NC(=O)c1ccc(-c2nnc3ccc(NC(=O)C4CCC4)cn23)cc1)c1cccs1 (centres undefined)	/	2%	/	/	/	/
O=C(O)C(c1c[nH]c2cc(CO)ccc12)N1CCN(Cc2cccs2)CC1 (centres undefined)	-7	-4%	/	/	/	/
COCc1cc(=O)n(CC(=O)NCc2cccc(OC)c2)c(N2CCOCC2)n1	/	1%	/	/	/	/
Oc1ccc(C2CCN(c3ccnc4ccccc34)CC2)cc1O	/	3.1µM*	/	/	/	/
S=c1nc(-c2sccc2OCc2ccc(Cl)cc2Cl)[nH][nH]1	2	28µM*	/	-2%	-1	-3
O=C(O)CN1C(=O)/C(=C\c2cccc(OCc3ccc(Cl)cc3Cl)c2)SC1=S	-14	25µM*	/	13%	1	0
CCOc1ccc(CN2CCN(C/C=C/c3ccc(OC)cc3)CC2CCO)cc1 (centres undefined)	-2	-2%	/	-7%	-15	-88*
COc1ccc(CC2(CO)CCN(C/C=C/c3ccccc3OC)CC2)cc1	-8	?	/	-12%	-90*	-109*
CCOc1ccc(-n2c(Cc3ccccc3)nnc2SCc2c(C)noc2C)cc1	-1	0%	2.8µM*	-10%	-2	-7
COc1cccc(-c2nc(-c3ccc(S(=O)(=O)N4CCCCC4)cc3)cs2)c1OC	-3	?	/	/	/	/
N#Cc1c(N2CCCCC2)nc(N)c2c(N)nc3c(c12)CC(c1ccccc1)O3 (centres undefined)	10	0%	28µM*	?	-7	0
COc1ccc(C2C(C(N)=O)=C(C)Nc3nc(-c4cccc(C)c4)nn32)cc1 (centres undefined)	-10	-21%	/	/	/	/
O=C1CC2(CCN(C(=O)C3CC(=O)N(c4ccccc4)C3)CC2)Oc2ccccc21 (centres undefined)	-11	-10%	32µM*	3%	32	14
CCOC(=O)c1cc2sccc2n1CC(=O)N1CCCc2ccccc21	-8	?	-5%	3%	-8	-1
COc1ccc(Cc2nc3nccc(-c4ccc(F)cc4OC)n3n2)cc1	/	29%	/	/	/	/
O=C(Cn1c(=O)nc2n1C(=O)N(c1ccccc1)C2)NCc1ccccc1	0	?	/	/	/	/
SMILES	LDHA inh	ALOX12 inh	ClpP mod	Chronic BCR inh	KCNH2 WT inh	KCNH2 3.1 block
CC(C)OC(=O)c1cc2c(ccn2C)n1CC(=O)N(Cc1ccccc1)c1ccccc1	-1	?	28µM*	7%	-2	-13
O=C(/C=C/c1ccco1)c1ccccc1	7	16µM*	/	/	/	/
Cc1ccc(-c2cccc(NC(=O)C3C(C(=O)O)[C@@H]4C=C[C@H]3C4)c2)o1 (some centres undefined)	0	?	-5%	3%	-8	-1
COCCn1c(=O)[nH]c2cc(C(=O)N3CCN(c4cc(C)ccc4C)CC3)ccc2c1=O	-7	-4%	/	?	-3	-80*
Cc1ccc(N(CCC#N)C(=O)CSc2cc(C)c3ccccc3n2)cc1	0	-8%	/	/	/	/
O=C(Nc1ccc2[nH]ccc2c1)c1csc(NC2CC2)n1	-9	9%	/	/	/	/
CNC(=O)C1CCN(Cc2nc3ccccc3c(C)c2C(=O)OC)CC1	5	-3%	/	/	/	/
O=C(N/N=C\c1ccc(Cl)cc1)C1=NOC2COC3(CCN(c4ccc([N+](=O)[O-])cc4)CC3)OCC12 (centres undefined)	-3	-22%	-3%	4%	-38	-103*
O=C(O)c1ccc(-c2cc(Cl)cc(Cl)c2)s1	-3	?	/	/	/	/
CCCc1nnc2sc(-c3cc(OC)c(OC)c(OC)c3)nn12	10	?	/	/	/	/
CN(C)CCCNc1nc(-c2ccco2)c2c(c1C#N)CCCC2	13	?	/	/	/	/
Cc1ccc(N(CC(O)COCc2ccco2)S(=O)(=O)c2ccc(C)cc2)cc1 (centres undefined)	2	35µM*	0%	15%	10	0
COc1cc2cc(CN(Cc3cccnc3)C(=O)NCc3ccccc3)c(=O)[nH]c2cc1OC	-5	-12%	25µM*	?	-1	6
Cc1ccccc1Cc1c(C)nc2c(C(=O)N3CCN(Cc4ccc5c(c4)OCO5)CC3)cnn2c1C	-5	-21%	32µM*	/	-2	0
CC(=O)Nc1ccc(C(=O)Nc2nc(-c3cccnc3)cs2)cc1	-4	-25%	11µM*	-1%	-26	0
O=C(/C=C/Nc1ccccc1C(F)(F)F)c1ccc(Br)cc1	-20	-8%	/	/	/	/
O=C(Nc1ccnn1C1CCN(Cc2ccc(Cl)cc2)CC1)C1CCCC1	-4	-20%	2%	-2%	55	-44
O=C(O)c1ccc(NC(=O)c2cccc(N3C(=O)C4C5CCC(C5)C4C3=O)c2)cc1 (centres undefined)	-8	-7%	25µM*	5%	-19	-1
O=C(CN1CCN(Cc2ccc(F)cc2)CC1)Nc1nc2ccccc2s1	-3	-5%	0%	-13%	-16	-74*
COc1ccc(-c2sc3ccc(OC)cc3c2-c2ccc(OC)c(F)c2)cc1	-3	18%	4%	0%	-16	-4
Cc1cccc(CN2CCC(CNC(=O)Nc3cn(C)c(=O)c4ccccc34)CC2)c1	0	?	/	/	/	/
